# Test results from the supplement of paper PMC9433436.
# ± gives the standard deviation of the averaged measurements. In all, about 4,100 sequences were measured (“relative kcat/Km (krel) vs genomic leader AAAGAU”: median about 1.7, highest 2% from about 6.5 on). The entries come from a sample that favours the highest values as a whole.
# Biological target: T1, E. coli RNase P holoenzyme (M1 P RNA + rnpA protein) (UniProt P0A7Y8)
# T1 sequence: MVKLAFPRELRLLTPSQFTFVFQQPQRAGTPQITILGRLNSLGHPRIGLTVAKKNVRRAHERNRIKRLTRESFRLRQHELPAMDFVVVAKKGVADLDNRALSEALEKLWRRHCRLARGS
# Assay: relative kcat/Km (krel) vs genomic leader AAAGAU (relative (reference leader = 1)); higher = faster RNase P cleavage
# Description: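 HTS-Kin: a pool of ptRNA-Met (21C construct) with all 4096 combinations of 5' leader nucleotides N(-6) to N(-1) was processed in vitro by E. coli RNase P (P RNA + rnpA/C5 protein) under multiple-turnover conditions at 37 C, pH 8, 17.5 mM MgCl2. Residual substrate was Illumina-sequenced at several fractions reacted, and relative kcat/Km (krel) was computed by internal competition kinetics, calibrated to the genomic leader (AAAGAU = 1). The listed hexamer is the varied N(-6)..N(-1) leader (DNA letters), and it sits between a fixed 5' stem-loop flank (GCAUGCACGAAAGUGCGUGCUAUGAA) and the mature tRNA-Met starting GGCUACGUAGCUCAGUUGG. Two technical replicates are averaged.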
# [1] = fraction of substrate reacted: ~9-10% (9.79% repeat 1, 9.1% repeat 2)
# [2] = fraction of substrate reacted: ~13-16% (15.68% repeat 1, 13.17% repeat 2)
# [3] = fraction of substrate reacted: ~26-29% (28.66% repeat 1, 26.4% repeat 2)
Sequence,relative kcat/Km [1],relative kcat/Km [2],relative kcat/Km [3]
AGTTAG,2.06 ± 1.1,2.34 ± 0.29,4.77 ± 1.3
AGTAGG,–,–,1.52 ± 0.61
GTATAT,3.56 ± 1.5,4.99 ± 0.35,7.89 ± 3.5
TCCATC,3.7 ± 1.8,3.95 ± 0.47,6.33 ± 2.3
GACTCC,3.31 ± 0.62,4.26 ± 0.76,5.61 ± 2
GTTACA,1.9 ± 0.82,2.16 ± 0.12,3.09 ± 1.2
GCTTTC,2.29 ± 2.1,1.88 ± 0.58,2.09 ± 0.45
GCTGCC,1.37 ± 0.5,0.461 ± 0.12,0.965 ± 0.29
CTGGCG,0.881 ± 0.58,–,0.461 ± 0.2
GATGGT,–,–,2.1 ± 0.88
TCCATT,4.11 ± 1.2,4.85 ± 1.2,7.33 ± 3.2
ACTAAC,1.48 ± 0.31,1.42 ± 0.44,2.32 ± 0.65
GGTTAC,0.591 ± 0.54,1.09 ± 0.22,2.13 ± 0.98
CTCTCA,3.31 ± 1.3,4.49 ± 0.63,5.72 ± 1.9
TATTAG,2.38 ± 2.3,2.95 ± 0.03,4.43 ± 1.4
GTGTAC,1.78 ± 0.16,2.012 ± 0.0038,3.45 ± 1
GATAAA,1.84 ± 0.48,2.34 ± 0.5,3.8 ± 1.4
CTACTT,2.09 ± 0.14,2.2 ± 0.49,2.49 ± 0.63
CAGTGA,1.48 ± 0.7,2.14 ± 0.58,3.05 ± 0.86
CGCCGC,2.62 ± 0.84,3.479 ± 0.016,4.99 ± 2
GCCTTC,3 ± 0.21,4.03 ± 2.2,5.81 ± 3.1
TACGAA,2.87 ± 0.059,5.68 ± 1,8.44 ± 3.8
GTATAG,–,1.79 ± 0.37,3.69 ± 0.99
TACCTT,2.52 ± 0.33,3.78 ± 0.62,5.64 ± 2.6
GACTAC,4 ± 0.5,6.14 ± 3,8.43 ± 3.9

Sequence,relative kcat/Km [1],relative kcat/Km [2],relative kcat/Km [3]
ATCCAA,3.15 ± 0.43,4.2 ± 1.2,6.3 ± 2.3
GCTAGG,1.3 ± 0.58,–,0.775 ± 0.23
AACGCA,2.99 ± 1.6,3.18 ± 0.58,4.32 ± 1.4
CGCCGT,0.516 ± 0.5,–,1.06 ± 0.75
GTCACC,3.43 ± 0.98,4.83 ± 0.44,6.98 ± 2.7
ATCGCG,2.62 ± 1.1,1.7 ± 0.89,3.07 ± 0.91
CATCCC,2.17 ± 1.8,2.06 ± 1.1,1.96 ± 0.22
TAATTC,2.12 ± 1.6,2.45 ± 0.42,3.22 ± 0.89
TGGACC,0.825 ± 0.51,0.618 ± 0.3,0.551 ± 0.0088
GTGCAA,1.89 ± 1.4,1.25 ± 0.53,1.32 ± 0.22
GAGGTG,–,–,0.61 ± 0.57
GGCATC,1.73 ± 0.36,2.09 ± 0.48,2.42 ± 0.71
AACGCG,1.32 ± 0.5,0.857 ± 0.52,1.47 ± 0.078
TGCGAA,1.78 ± 0.26,1.82 ± 0.69,2.43 ± 0.68
ATCTTC,3.23 ± 1.1,4.36 ± 0.71,6.11 ± 2.2
TCATAC,4.3 ± 0.51,5.72 ± 0.91,7.38 ± 3
TAACTC,1.62 ± 0.57,1.49 ± 0.16,2.26 ± 0.86
TGCTGT,–,0.877 ± 0.71,1.11 ± 1.1
AAAAGC,–,–,0.981 ± 0.48
AGTTAT,2.78 ± 0.19,4.36 ± 0.82,7 ± 3.2
CCCTAA,3.68 ± 0.17,4.41 ± 1.4,6.7 ± 3.1
CACTCT,3.97 ± 1.4,4.52 ± 0.75,6.37 ± 2.3
GACGCC,3.241 ± 0.028,4.62 ± 1.3,6.69 ± 2.6
CACAGT,–,–,1.95 ± 1.9
ACCCGT,1.55 ± 1.5,1.9 ± 1.9,1.96 ± 1.4

Sequence,relative kcat/Km [1],relative kcat/Km [2],relative kcat/Km [3]
ATCCGC,3.93 ± 0.99,4.36 ± 1.7,6.74 ± 2.5
ATCCCT,2.7 ± 0.55,3.48 ± 0.4,4.42 ± 1.8
TATCAT,4.22 ± 1.9,5.02 ± 0.57,7.37 ± 3.5
CATCAA,2.69 ± 0.095,3.35 ± 0.32,4.59 ± 1.9
TCTCAT,3.52 ± 0.79,4.87 ± 1.2,6.39 ± 2.9
TGAATC,1.86 ± 0.16,1.84 ± 0.4,2.53 ± 0.78
CCTTAC,3.84 ± 2.1,4.83 ± 0.16,5.67 ± 1.9
TTGTCG,–,–,1.07 ± 0.3
TATTCC,2.05 ± 0.31,2.87 ± 0.33,3.57 ± 1.4
TTCTAG,4.08 ± 2.6,4.58 ± 0.56,7.01 ± 3.1
CTACTC,2.13 ± 1.3,1.61 ± 0.43,2.14 ± 0.28
AATACC,1.49 ± 0.43,1.431 ± 0.0097,1.56 ± 0.25
TCCAAC,3.85 ± 2,4.11 ± 0.11,5.77 ± 1.9
ACTTTA,1.56 ± 0.72,1.89 ± 0.44,2.18 ± 0.5
CTTTTA,2.68 ± 0.65,2.79 ± 0.91,3.18 ± 1.2
TGCTGA,1.907 ± 0.0028,1.69 ± 0.5,2.71 ± 1
GGTTCA,1.01 ± 0.77,0.431 ± 0.36,1.26 ± 0.44
CCTAGA,3.14 ± 2.6,2.71 ± 0.26,3.57 ± 0.52
CTCTTC,3.63 ± 0.69,4.38 ± 0.62,6.47 ± 2.3
AGCTAA,3.22 ± 1.8,3.61 ± 1,5.8 ± 3
TTTCAT,4.15 ± 1.4,5.11 ± 0.89,7.53 ± 3.4
TATTAT,4.02 ± 1.1,5.95 ± 1.7,9.03 ± 4.1
CTCAGG,1.96 ± 1.2,1.21 ± 0.29,2.45 ± 0.18
TCGTCA,2.78 ± 1.8,2.51 ± 0.12,3.63 ± 1.3
CGTTAG,2.87 ± 1.6,2.22 ± 0.3,4 ± 1.2

Sequence,relative kcat/Km [1],relative kcat/Km [2],relative kcat/Km [3]
TTTAAT,3.19 ± 1.8,3.87 ± 0.24,5.8 ± 2.3
GATTAT,3.36 ± 0.24,4.67 ± 0.86,7.25 ± 3.7
ACCGAG,2.58 ± 2.5,0.833 ± 0.22,2.44 ± 0.21
AAGCAC,2.14 ± 1.2,1.53 ± 0.4,3.12 ± 1.2
TACATT,3.85 ± 1.4,5.11 ± 0.79,7.56 ± 3.7
TTTCAC,3.76 ± 1.6,4.95 ± 0.89,6.83 ± 2.6
GACACG,–,1.39 ± 0.034,2.6 ± 0.37
TGGCGG,0.44 ± 0.28,–,0.962 ± 0.067
GTCCGA,3.87 ± 0.72,5.56 ± 1,8.22 ± 3.4
CACGTA,1.91 ± 1.1,2.23 ± 0.31,3.56 ± 1.4
CCCTCC,3.55 ± 1.1,3.38 ± 0.94,4.21 ± 1.1
TGCGAG,–,0.318 ± 0.22,1.39 ± 0.28
TCTCGG,1.19 ± 1.1,0.684 ± 0.45,1.04 ± 0.15
CCACTT,1.71 ± 0.26,0.873 ± 0.61,1.91 ± 0.31
TTGCAG,–,–,1.37 ± 0.19
ATCTAG,2.49 ± 0.96,3.16 ± 1,5.72 ± 2.4
ATCACC,3.18 ± 0.62,3.68 ± 1,5.67 ± 2
CTATCT,3.05 ± 0.67,3.54 ± 0.89,4.18 ± 1.4
ATCTCG,2.52 ± 2,2.14 ± 0.37,3.55 ± 1.2
ATATAG,2.16 ± 1.9,1.77 ± 0.48,3.88 ± 1.4
GTCGCT,2.09 ± 1.2,2.03 ± 0.41,3.35 ± 1
GCTGTC,1.58 ± 0.93,0.624 ± 0.091,0.9566 ± 0.0067
TACTCC,3.23 ± 0.81,5.06 ± 1,6.63 ± 2.8
GATTAG,2.16 ± 2.1,2.42 ± 0.093,3.68 ± 1.1
GTCTAG,3.54 ± 2.5,3.25 ± 0.17,5.81 ± 1.6
